Compound activity deposited in PubChem BioAssay by National Center for Advancing Translational Sciences (NCATS).
FMDV inh: High Throughput Screening for Foot and Mouth Disease Virus Antivirals | Potency, µM (titrated, usually from 57.9 µM), without a hit: top-dose activity change, negative = inhibition, usual class: inhibitors | FMDV antiviral cell-based qHTS | hit rate 1.2% among 410,000; calls by dose curve; tested in HEK293T cells; note: read-out not given here; potency is the fitted concentration of half-maximal effect; nearly all actives have a fitted effect of over 45% in size
HCV inh: qHTS Assay for Inhibitors of Hepatitis C Virus (HCV). AID 651820, 2012. Potency, µM (doses to about 41.8 µM), inactives show at the highest dose activity change, negative = inhibition, usual class: inhibitors. Huh7.5.1 HCVcc-Cre infection, luciferase reporter, 44 h. hit rate 3.4% among 340,000; active = well fitted inhibition curve with a large enough effect; inconclusive = small, poorly fitted or top-dose-only effect, or another doubt; inactive = no such curve, though single readings can be large or run the other way; note: potency is the fitted concentration of half-maximal effect
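Infectious HCVcc-Cre (~0.5 moi) was added to cells just after compound, with cells seeded 4 h earlier at 1,000 per well. Luciferase activity after 44 h culture reported infection; substrate was incubated 15 min at room temperature before reading.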
Marburg entry inh: qHTS for inhibitors of binding or entry into cells for Marburg Virus. Marburg virus pseudotyped entry inhibition, cell reporter. Potency, µM (series often up to 37.8 µM), inactives show at the top dose activity change, negative = inhibition, hits mostly inhibitors. hit rate 1.8% among 300,000. AID 540276, 2011; calls by dose curve; tested in HEK293 cells; note: potency is the fitted concentration of half-maximal effect
Lassa entry inh: qHTS for Inhibitors of binding or entry into cells for Lassa Virus | hit rate 1.2% among 300,000 | Potency, µM (highest dose often 37.9 µM), without a hit: at the top dose activity change, negative = inhibition, most hits filed as inhibitors | Lassa virus pseudotype entry inhibition, cell reporter; calls by dose curve; tested in HEK293 cells; note: potency is the fitted concentration of half-maximal effect; nearly all actives have a fitted effect of over 50% in size
HCMV inh: qHTS Assay for inhibitors of the human cytomegalovirus (HCMV). HFF cells, HCMV-luciferase reporter, 72 h; stronger effect = lower value. activity change, negative = inhibition, % at 57.5 µM. hit rate 4.5% among 410,000. AID 1259415, 2018; in the data active = activity change below about -60%; inconclusive = no clear call, values can overlap the other calls; inactive = above about -39%
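Screen run at 2 compound doses on HFFs infected with reporter HCMV, MOI 1 PFU/cell. Luciferase activity from cell lysates at 72 h post infection gave inhibition relative to buffer-only and Salinomycin wells.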
Numbers without * were called inactive; ? = inconclusive; . = no result shown; [ ] = dose if it differs, or a comment. Hits are enriched below; roughly 7.9% of the tested compounds scored in any of these assays. % is set by controls: 0 for no effect and ±100 for the full control effect.

SMILES | FMDV inh | HCV inh | Marburg entry inh | Lassa entry inh | HCMV inh
CCc1ccc(N2CC(C)Cn3c2nc2c3c(=O)n(CC(=O)O)c(=O)n2C)cc1 (stereo not given) | -7.9% | . | -5.2%[46.1 µM] | -0.8%[46.1 µM] | 10.0
CNC(=O)NC(=O)CN1C=NC2SC(c3ccccc3)C=C2C1=O (stereo not given) | . | . | -1.7%[46.1 µM] | . | .
COc1cccc(NC(=O)Nc2cccc(C)n2)c1 | 25.8% | -24.2% | 3.6%[46.1 µM] | ? | 0.9
CN(C)c1ccc(/C=C/c2ccc3ccccc3n2)cc1 | 6.31µM* | ? | . | . | .
CCOc1ccccc1N(CC(=O)NCCSc1ccccc1)S(=O)(=O)c1ccccc1 | -18.3% | . | . | ? | -11.8
Cc1ccc(NC(=O)Cn2c(=O)c3cc(Cl)ccc3n3nncc23)cc1 | 0.9% | . | ? | 12.2%[46.1 µM] | 8.4
O=C(Nc1ccc(Cl)c(S(=O)(=O)N2CCOCC2)c1)c1ccc2c(c1)OCO2 | 31.6µM* | 10µM* | 10µM* | ? | ?
CC1CCN(c2ccc(-c3cccc(NC(=O)C(F)(F)F)c3)nn2)CC1 | 15.8µM* | -19.6% | ? | 2.24µM* | -4.1
Fc1ccc(CNC(=S)Nc2ccc(Cl)cc2)cc1 | -1.4% | -6.2% | -3.3% | -6.2% | ?
C(=NN1CCCCCC1)c1ccc2ccccc2n1 | 100µM* | -1.0% | 2.51µM* | ? | -91.6*
COCCCNC(=O)c1ccc([N+](=O)[O-])cc1 | 9.0% | 4.6% | 0.5%[46.1 µM] | -0.6%[46.1 µM] | -0.3
COc1cccc(N/C(SCc2ccccc2C)=C(/C#N)C(=O)NCc2cccs2)c1 | -5.4% | -24.5% | ? | ? | -80.3*
O=C1c2cccc(OCC(=O)N3CCCc4ccccc43)c2CCN1Cc1ccccc1 | -12.4% | ? | ? | 5.0% | -14.9
COC(=O)c1ccc2c(c1)C(C)(C)C(/C=C/c1ccc(OC)c(OC)c1OC)=[N+]2C | 15.8µM* | 10µM* | ? | ? | -104.9*
C=C(Cl)CSC(=S)N(CC)CC | -2.4% | 5.1% | -0.2% | . | -7.0
COc1ccc(C2SCC(=O)N2CCc2ccc(OC)c(OC)c2)cc1 (stereo not given) | ? | 11.2µM* | . | . | -70.7*
O=C(CCCN1CCC(O)(c2ccc(Br)cc2)CC1)c1ccc(F)cc1 | -19.3% | ? | . | . | 38.9
CC1CCN(S(=O)(=O)c2cc(C(=O)NCc3ccc(N(C)C)cc3)n(C)c2)CC1 | -8.5% | . | . | 1.9%[46.1 µM] | 4.9
CC(C)Nc1nc(Nc2ccc(Cl)cc2F)c2sccc2n1 | 0.0% | . | . | . | ?
CNC(=O)c1cccc(-c2ccc3ncc(-c4cccc(C(=O)NCCN(C)C)c4)n3n2)c1 | . | . | . | . | -29.5
CCN(CC)Cc1c(O)ccc2c(=O)c(Oc3ccccc3OC)coc12 | -13.9% | 6.4% | 11.6% | 0.2% | -61.5*
COc1ccc(NC(=O)CCn2cnnn2)cc1 | 12.4% | . | . | -7.1%[46.1 µM] | 2.5
CN1/C(=C\C(=O)COC(=O)c2ccc(O)c(O)c2)C(C)(C)c2ccccc21 | 0.0% | ? | ? | ? | -78.6*
CC(C)(C)OC(=O)NCCCCCNC(=O)c1nc[nH]c1C(=O)NCc1ccc(CNC(=O)OC(C)(C)C)cc1 | 15.8µM* | 8.91µM* | . | . | -94.9*
Nc1cc(C(=O)O)ccc1N1CCCCCC1 | . | 5.62µM* | -9.3% | -12.0% | 28.1
SMILES | FMDV inh | HCV inh | Marburg entry inh | Lassa entry inh | HCMV inh
Cc1ccccc1NC(=O)c1cc2sccc2n1Cc1ccc(F)cc1 | 2.0% | . | ? | 3.1%[46.1 µM] | -13.9
CSC(=NC#N)N1CCN(c2cccc(Cl)c2)CC1 | -20.1% | 8.9% | 9.0% | 5.4% | -67.1*
CCN1CCN(CCCNC(=O)c2ccc3c(c2)N(Cc2ccccc2)CCS3)CC1 | -3.3% | 10µM* | . | . | -32.5
CN1/C(=C\C(=O)CN2C(=O)NC3(CCCCCC3)C2=O)C(C)(C)c2ccccc21 | 20µM* | ? | ? | ? | ?
Cc1csc2nc(CCNS(=O)(=O)c3ccc(F)cc3)cn12 | -6.3% | . | . | -26.2%[46.1 µM] | ?
Oc1ccc(C=Nc2ccc3ncccc3c2)c(O)c1 | . | . | -2.8% | . | .
COc1ccc(OC)c(N2C(=O)CC(Cc3cc(C)cc(C)c3)C2=O)c1 (stereo not given) | ? | 3.55µM* | -2.3% | 6.5% | 22.5
O=C1C[C@H](S(=O)(=O)c2ccccc2)[C@@H](/C=C/c2ccccc2)N1Cc1ccccc1 | . | . | . | . | -4.3
Cc1nc2nncn2c(N2CCN(c3ccccc3)CC2)c1C | -11.2% | . | 3.7%[46.1 µM] | -3.9%[46.1 µM] | -74.5*
CCOC(=O)/C(C#N)=C\c1cccnc1 | -5.0% | 8.9% | ? | ? | -34.4
COc1cc2c(c(OC)c1OC)-c1ccc(OC)c(=O)cc1[C@@H](N(C)CC#CCO)CC2 | -3.4% | -22.0% | ? | ? | ?
Cc1nn(Cc2ccc(Cl)cc2)c(C)c1NC(=O)CCCn1nc(C)c([N+](=O)[O-])c1C | -27.1% | -7.4% | 12.6µM* | ? | -21.1
C#CCOCCOCCOCCNc1nc(N2CCN(C(=O)CCCCCCCCCCNC(=O)Cn3cc(C[C@@H](C)O)nn3)CC2)nc(N2CCN(C(=O)CCCCCCCCCCNC(=O)[C@@H]([C@H](C)CC)n3cc(CCCCCN)nn3)CC2)n1 | 35.5µM* | ? | . | . | .
Cn1c2ccccc2c(=O)c2c(=O)n(-c3ccccc3)c(C3CCCCC3)nc21 | -39.3% | 13.4% | ? | 1.0% | 50.1
O=C(Nc1ccc2c(c1)N(S(=O)(=O)c1cccs1)CCC2)c1c(F)cccc1Cl | 2.9% | 14.1µM* | ? | ? | -26.6
COC(=O)CC1=C(C(=O)OC)C(c2cccs2)C(C#N)=C(N)O1 (stereo not given) | 0.0% | 22.2% | 3.4%[46.1 µM] | -2.8% | -100.7*
CCOC(=O)c1c(C)[nH]c(C)c1S(=O)(=O)N(C)CC(=O)Nc1ccc(CC)cc1 | 11.4% | . | . | -0.4%[46.1 µM] | -12.2
COc1ccc(/C=C/C(=O)N2CCN(c3ccccc3)CC2)cc1S(=O)(=O)N1CCOCC1 | 14.1µM* | 31.6µM* | -15.9%[46.1 µM] | ? | ?
COC(=O)c1cc(Br)c(=O)n(CCN2CCCC2)c1 | 5.8% | 0.6% | 23.4%[46.1 µM] | 0.5% | -89.9*
Nc1c(N(Cc2ccccc2)C(=O)COc2ccc([N+](=O)[O-])cc2)c(=O)[nH]c(=O)n1Cc1ccccc1 | -17.0% | ? | . | . | -97.4*
O=C(NCc1ccccc1)c1cccn1-c1nnc(N2CCCC2)s1 | 2.0% | . | . | 4.3%[46.1 µM] | 0.0
Cc1ccc(-c2noc(C3CCN(C(=O)Nc4ccc(C#N)cc4)CC3)n2)o1 | -21.6% | 10µM* | 5.5% | ? | -83.7*
CCc1ccc2nc(SCC(=O)N3CC(=O)Nc4ccccc43)c(C#N)cc2c1 | -14.7% | 4.47µM* | ? | -3.5% | 39.9
